Data: PubChem BioAssay (NCI)
This is part of a sample that, as a whole, favours compounds with a hit. Of some 83,000 tested, about 20% had one in any assay.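 Single-concentration screen, 48 h exposure, 96-well plates. Endpoint: percent growth. Below 10 = active.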 A number with no mark means an inactive call. Active and inactive are the calls of the source.

System: MDA-MB-468 breast
Assay: NCI-60 one-dose screen, 48 h (100 = growth as untreated, 0 = no growth, -100 = all killed)
Settings: 10 µM unless noted

SMILES | growth
CC1CC(=O)C2=C(C1)Nc1ccc(Br)cc1CC2c1c[nH]c2ccc(Br)cc12 (centres undefined) | -3.65% (active)
CCCCCCCCCCCCOC(=N)N(C)C | 104%
COc1ccc(C(=O)c2cc(OC)c(OC)c(OC)c2)cc1/C=C/C(=O)c1cc(OC)c(OC)c(OC)c1 | 73%
O=C(Nc1nc(Cl)nc(Nc2ccc(N3CCOCC3=O)cc2)n1)c1ccc(Cl)s1 | 68.1%
CC(=O)Nc1ccc(C(=O)CCl)cc1 | 8.65% (active)
Oc1ccc(N=Cc2ccccc2)cc1 | 53.9%
Cc1ccc(S(=O)(=O)Nc2ccc(Cl)cc2)cc1 | 107%
O=C(Nc1cccc(-n2ccc3c(NC(=O)c4ccccc4)nccc32)c1)Nc1ccc(Cl)c(C(F)(F)F)c1 | -3.83% (active)
Cc1ccc(-n2nnc(C3=NCCc4c3[nH]c3ccc(Cl)cc43)c2C)cc1 | 71.5%
S=C(Nc1ccccc1)N1CCCCC1 | 90.3%
COc1c(C(=O)/C=C/c2ccc(C)o2)c(O)cc2occc12 | 30.7%
C=C(C)[C@@H]1CC[C@]2(C(=O)NC3CCCCC3)CC[C@]3(C)[C@H](CC[C@@H]4[C@@]5(C)CC[C@H](N)C(C)(C)[C@@H]5CC[C@]43C)[C@@H]12 | 103%
Cc1cc(Br)c2nsnc2c1[N+](=O)[O-] | -24.6% (active)
CCN(CC)c1ccc(/C=N/NC(=O)Cc2ccc(Nc3ccnc(C(F)(F)F)c3)cc2)c(O)c1 | 26.1%
CCOC(=O)CCN(CCC(=O)OCC)c1ccccc1 | 96.6%
N#Cc1cccc(-c2nc3ccccn3c2NCCN2CCOCC2)c1 | 111%
Cn1c(=O)c2[nH]c(C3CC=CCC3)nc2n(C)c1=O (centres undefined) | 107%
CCN(CC)CC(=O)Nc1c(C)cccc1C | 101%
NC(=NCCCOc1ccc(Cl)cc1)Nc1ccc(C(F)(F)F)cc1 | -8.47% (active)
